Data from the supplement of paper PMC13380429.

Experiments:
[1] = test system: Vero E6 infected with SARS-CoV-2; experiment: morphology score (similarity to uninfected cells); higher = more like uninfected cells; details: 24 h
[2] = test system: Vero E6 infected with SARS-CoV-2; experiment: SARS-CoV-2 infection rate relative to infected DMSO; higher = more infection, active = 60 or less; details: 24 h

Structure (SMILES)	morphology score [1]	SARS-CoV-2 infection rate [2]
N#Cc1cccc(-c2nc(-c3cccnc3)no2)c1 (10 µM)	0.143	98.5% (inactive)
O=C(OCC(O)CO)c1ccccc1Nc1ccnc2c(C(F)(F)F)cccc12 (stereo not drawn) [floctafenine] (10 µM)	-0.157	106% (inactive)
Cc1ccc(NC(=O)c2ccc(CN3CCN(C)CC3)cc2)cc1Nc1nccc(-c2cccnc2)n1 [imatinib] (10 µM)	0.738	37% (active)
COC(=O)C(Cc1ccc(OCCn2c(=O)sc3cc(C(=O)c4ccccc4)ccc32)cc1)C(=O)OC (10 µM)	0.318	88.5% (inactive)
CCOP(=S)(OCC)Oc1cc(C)nc(C(C)C)n1 [dimpylate] (10 µM)	-0.0379	116% (inactive)
O=C(Nc1cnc(Cl)nc1)c1ccc(F)c(F)c1 (10 µM)	0.0439	101% (inactive)
CC[C@@H]1Cn2c(c3nc(-c4ccccc4)nc-3n(C)c2=O)N1 (10 µM)	0.14	90.5% (inactive)
Nc1nc2c(ncn2COC(CO)CO)c(=O)[nH]1 [ganciclovir] (10 µM)	0.108	97% (inactive)
C[C@H](CCC(=O)O)[C@H]1CC[C@H]2[C@@H]3[C@H](O)C[C@@H]4C[C@H](O)CC[C@]4(C)[C@H]3C[C@H](O)[C@]12C [cholic-acid] (10 µM)	0.0109	110% (inactive)
